From the supplement of paper PMC11732987, “Enantioselective OTUD7B fragment discovery through chemoproteomics screening and high-throughput optimisation” (Communications Chemistry, 2025)

What was measured:
Experiment in all cases: log2 ratio of Biotin-Ahx-Ub-VS probe labelling (fragment/DMSO); higher = less target engagement (more negative = stronger competition), active = hit call of the paper (q ≤ 0.05, log2 ratio ≤ -1)
Details in all cases: compound concentration: 200 uM; treatment time: 3 h
USP42 = target: T1, USP42 (UniProt Q9H9J4)
T1 sequence (whole entry): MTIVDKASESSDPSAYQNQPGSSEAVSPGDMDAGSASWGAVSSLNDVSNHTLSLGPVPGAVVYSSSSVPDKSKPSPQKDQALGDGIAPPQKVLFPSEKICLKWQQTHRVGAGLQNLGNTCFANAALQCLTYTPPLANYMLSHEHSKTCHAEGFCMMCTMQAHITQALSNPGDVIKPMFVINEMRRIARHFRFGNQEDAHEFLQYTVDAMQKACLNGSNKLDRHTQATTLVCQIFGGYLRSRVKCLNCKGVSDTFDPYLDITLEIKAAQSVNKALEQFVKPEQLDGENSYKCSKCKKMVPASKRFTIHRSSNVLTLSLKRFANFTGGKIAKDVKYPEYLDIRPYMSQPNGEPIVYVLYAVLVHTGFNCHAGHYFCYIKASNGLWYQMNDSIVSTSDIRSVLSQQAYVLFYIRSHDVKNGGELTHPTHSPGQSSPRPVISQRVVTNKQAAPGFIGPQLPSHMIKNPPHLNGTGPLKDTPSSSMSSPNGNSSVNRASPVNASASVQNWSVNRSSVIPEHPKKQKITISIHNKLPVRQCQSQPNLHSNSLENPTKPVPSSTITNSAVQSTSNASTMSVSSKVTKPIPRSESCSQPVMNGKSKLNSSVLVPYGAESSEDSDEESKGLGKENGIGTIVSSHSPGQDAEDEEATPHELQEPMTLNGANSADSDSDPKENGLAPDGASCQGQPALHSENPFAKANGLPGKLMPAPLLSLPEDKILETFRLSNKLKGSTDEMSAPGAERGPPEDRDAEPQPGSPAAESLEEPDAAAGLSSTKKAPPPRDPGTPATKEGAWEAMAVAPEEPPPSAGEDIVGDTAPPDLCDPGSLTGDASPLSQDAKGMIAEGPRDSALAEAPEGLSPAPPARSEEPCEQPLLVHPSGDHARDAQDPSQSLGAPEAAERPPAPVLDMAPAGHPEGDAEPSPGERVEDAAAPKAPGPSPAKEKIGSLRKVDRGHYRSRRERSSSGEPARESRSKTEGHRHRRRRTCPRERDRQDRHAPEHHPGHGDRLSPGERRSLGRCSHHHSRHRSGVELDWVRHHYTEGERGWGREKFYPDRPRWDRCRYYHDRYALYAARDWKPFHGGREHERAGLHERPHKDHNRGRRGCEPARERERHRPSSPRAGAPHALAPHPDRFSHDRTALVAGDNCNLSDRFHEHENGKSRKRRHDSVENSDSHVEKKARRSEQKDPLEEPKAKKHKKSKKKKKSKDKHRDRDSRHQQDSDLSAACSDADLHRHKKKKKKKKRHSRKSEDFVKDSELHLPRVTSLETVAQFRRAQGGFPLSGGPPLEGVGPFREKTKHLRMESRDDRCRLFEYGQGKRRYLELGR
Method in brief: (§1)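 Labelling with Biotin-Ahx-Ub-VS (0.5 µM final, 1 h) followed a 3 h triplicate treatment of HEK293T lysate (495 µg per sample, Tris/CHAPS/IGEPAL buffer with protease inhibitors) with fragment at 200 µM or vehicle. Labelled DUBs were NeutrAvidin-enriched, digested with LysC and trypsin, and run by diaPASEF LC-MS/MS. The values, average log2 fragment/vehicle ratios by unpaired t-test, come from global-median-normalised Spectronaut label-free quantities. Proteins with ≥2 unique peptides were used.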

USP46 = USP46 (UniProt P62068)
Method in brief: as §1

USP47 = target: T2, USP47 (UniProt Q96K76)
T2 sequence (whole entry): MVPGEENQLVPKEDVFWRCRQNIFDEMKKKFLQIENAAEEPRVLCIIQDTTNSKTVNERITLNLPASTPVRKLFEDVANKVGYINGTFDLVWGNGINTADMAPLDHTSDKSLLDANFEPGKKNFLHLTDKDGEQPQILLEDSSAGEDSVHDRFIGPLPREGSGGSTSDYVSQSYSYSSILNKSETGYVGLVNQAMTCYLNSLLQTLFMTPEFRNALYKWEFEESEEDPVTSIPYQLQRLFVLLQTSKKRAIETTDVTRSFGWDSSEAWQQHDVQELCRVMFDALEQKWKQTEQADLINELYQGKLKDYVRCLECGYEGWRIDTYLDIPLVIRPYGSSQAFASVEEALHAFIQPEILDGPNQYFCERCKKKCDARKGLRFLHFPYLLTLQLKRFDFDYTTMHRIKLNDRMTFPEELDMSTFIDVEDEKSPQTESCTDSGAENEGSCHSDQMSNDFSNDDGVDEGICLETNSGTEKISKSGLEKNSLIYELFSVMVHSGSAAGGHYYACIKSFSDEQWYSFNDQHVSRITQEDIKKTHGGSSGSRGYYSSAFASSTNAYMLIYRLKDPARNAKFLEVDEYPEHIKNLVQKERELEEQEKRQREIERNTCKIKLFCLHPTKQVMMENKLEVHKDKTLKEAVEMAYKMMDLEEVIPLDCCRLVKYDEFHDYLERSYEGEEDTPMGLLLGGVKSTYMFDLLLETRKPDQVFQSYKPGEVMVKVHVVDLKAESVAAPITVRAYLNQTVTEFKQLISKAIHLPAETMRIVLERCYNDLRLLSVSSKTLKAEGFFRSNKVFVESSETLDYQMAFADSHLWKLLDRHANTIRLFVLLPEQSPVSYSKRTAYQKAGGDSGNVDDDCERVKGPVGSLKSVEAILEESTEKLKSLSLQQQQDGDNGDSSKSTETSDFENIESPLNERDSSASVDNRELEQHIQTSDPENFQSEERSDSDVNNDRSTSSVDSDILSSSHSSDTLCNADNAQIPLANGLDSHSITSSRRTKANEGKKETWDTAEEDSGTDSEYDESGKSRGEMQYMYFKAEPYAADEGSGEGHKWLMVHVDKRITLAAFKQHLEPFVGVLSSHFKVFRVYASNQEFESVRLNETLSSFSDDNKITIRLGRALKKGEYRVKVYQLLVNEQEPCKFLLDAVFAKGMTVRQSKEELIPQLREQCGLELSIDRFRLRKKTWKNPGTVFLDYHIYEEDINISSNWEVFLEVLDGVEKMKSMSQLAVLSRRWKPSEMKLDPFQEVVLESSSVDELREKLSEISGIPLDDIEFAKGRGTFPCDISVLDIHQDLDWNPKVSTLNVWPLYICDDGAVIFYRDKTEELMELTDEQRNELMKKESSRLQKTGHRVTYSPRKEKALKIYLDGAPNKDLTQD
Method in brief: as §1

USP48 = target: T3, USP48 (UniProt Q86UV5)
T3 sequence (whole entry): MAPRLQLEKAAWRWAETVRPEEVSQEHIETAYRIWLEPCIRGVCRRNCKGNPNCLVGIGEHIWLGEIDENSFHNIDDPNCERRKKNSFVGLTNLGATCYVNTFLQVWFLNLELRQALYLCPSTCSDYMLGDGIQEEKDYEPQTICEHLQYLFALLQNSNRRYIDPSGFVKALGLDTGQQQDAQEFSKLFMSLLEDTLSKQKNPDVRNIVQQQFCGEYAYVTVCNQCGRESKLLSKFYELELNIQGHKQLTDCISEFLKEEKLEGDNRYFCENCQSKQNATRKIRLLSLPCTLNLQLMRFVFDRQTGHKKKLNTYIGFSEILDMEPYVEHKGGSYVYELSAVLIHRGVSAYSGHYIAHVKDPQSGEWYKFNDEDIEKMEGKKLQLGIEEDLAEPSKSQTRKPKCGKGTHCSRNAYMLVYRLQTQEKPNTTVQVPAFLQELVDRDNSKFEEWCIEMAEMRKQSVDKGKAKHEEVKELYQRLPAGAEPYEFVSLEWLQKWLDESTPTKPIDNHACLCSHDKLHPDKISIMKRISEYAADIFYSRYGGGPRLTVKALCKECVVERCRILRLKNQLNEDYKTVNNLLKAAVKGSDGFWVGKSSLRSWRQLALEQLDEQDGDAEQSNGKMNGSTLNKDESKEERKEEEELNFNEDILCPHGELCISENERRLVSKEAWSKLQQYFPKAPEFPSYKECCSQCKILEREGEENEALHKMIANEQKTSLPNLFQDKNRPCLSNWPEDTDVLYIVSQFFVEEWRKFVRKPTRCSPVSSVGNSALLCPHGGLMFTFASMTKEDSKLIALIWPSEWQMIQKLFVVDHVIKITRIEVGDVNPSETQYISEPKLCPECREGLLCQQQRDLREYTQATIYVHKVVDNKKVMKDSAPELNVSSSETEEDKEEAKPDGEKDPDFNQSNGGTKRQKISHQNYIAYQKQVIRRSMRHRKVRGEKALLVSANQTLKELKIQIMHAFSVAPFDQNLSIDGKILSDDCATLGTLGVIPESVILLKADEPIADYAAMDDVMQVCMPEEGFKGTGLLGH
Method in brief: as §1

USP5 = target: T4, USP5 (UniProt P45974)
T4 sequence (whole entry): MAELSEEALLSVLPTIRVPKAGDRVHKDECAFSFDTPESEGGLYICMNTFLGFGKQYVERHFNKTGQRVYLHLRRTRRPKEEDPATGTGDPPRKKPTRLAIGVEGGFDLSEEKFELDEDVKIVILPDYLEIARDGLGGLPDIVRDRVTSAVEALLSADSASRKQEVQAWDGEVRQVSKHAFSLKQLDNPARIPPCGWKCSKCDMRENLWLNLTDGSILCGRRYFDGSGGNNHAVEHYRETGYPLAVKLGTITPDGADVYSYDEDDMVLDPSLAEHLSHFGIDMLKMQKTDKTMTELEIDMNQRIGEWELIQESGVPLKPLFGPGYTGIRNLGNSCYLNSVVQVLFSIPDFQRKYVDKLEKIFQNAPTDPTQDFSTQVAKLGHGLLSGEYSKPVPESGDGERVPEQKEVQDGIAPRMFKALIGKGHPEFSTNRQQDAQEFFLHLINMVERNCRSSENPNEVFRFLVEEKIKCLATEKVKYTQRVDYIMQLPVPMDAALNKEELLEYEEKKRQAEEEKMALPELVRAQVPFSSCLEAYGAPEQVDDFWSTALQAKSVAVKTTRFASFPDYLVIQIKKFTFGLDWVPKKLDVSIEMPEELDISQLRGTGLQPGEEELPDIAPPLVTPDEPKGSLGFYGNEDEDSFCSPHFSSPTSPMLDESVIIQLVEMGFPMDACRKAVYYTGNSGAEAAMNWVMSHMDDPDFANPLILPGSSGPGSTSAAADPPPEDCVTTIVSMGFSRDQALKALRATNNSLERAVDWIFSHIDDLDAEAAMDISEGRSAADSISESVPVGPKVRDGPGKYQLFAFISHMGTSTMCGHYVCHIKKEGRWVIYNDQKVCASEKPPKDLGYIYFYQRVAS
Method in brief: as §1

USP54 = USP54 (UniProt Q70EL1)
Method in brief: as §1

USP7 = USP7 (UniProt Q93009)
Method in brief: as §1

USP8 = target: T5, USP8 (UniProt P40818)
T5 sequence (whole entry): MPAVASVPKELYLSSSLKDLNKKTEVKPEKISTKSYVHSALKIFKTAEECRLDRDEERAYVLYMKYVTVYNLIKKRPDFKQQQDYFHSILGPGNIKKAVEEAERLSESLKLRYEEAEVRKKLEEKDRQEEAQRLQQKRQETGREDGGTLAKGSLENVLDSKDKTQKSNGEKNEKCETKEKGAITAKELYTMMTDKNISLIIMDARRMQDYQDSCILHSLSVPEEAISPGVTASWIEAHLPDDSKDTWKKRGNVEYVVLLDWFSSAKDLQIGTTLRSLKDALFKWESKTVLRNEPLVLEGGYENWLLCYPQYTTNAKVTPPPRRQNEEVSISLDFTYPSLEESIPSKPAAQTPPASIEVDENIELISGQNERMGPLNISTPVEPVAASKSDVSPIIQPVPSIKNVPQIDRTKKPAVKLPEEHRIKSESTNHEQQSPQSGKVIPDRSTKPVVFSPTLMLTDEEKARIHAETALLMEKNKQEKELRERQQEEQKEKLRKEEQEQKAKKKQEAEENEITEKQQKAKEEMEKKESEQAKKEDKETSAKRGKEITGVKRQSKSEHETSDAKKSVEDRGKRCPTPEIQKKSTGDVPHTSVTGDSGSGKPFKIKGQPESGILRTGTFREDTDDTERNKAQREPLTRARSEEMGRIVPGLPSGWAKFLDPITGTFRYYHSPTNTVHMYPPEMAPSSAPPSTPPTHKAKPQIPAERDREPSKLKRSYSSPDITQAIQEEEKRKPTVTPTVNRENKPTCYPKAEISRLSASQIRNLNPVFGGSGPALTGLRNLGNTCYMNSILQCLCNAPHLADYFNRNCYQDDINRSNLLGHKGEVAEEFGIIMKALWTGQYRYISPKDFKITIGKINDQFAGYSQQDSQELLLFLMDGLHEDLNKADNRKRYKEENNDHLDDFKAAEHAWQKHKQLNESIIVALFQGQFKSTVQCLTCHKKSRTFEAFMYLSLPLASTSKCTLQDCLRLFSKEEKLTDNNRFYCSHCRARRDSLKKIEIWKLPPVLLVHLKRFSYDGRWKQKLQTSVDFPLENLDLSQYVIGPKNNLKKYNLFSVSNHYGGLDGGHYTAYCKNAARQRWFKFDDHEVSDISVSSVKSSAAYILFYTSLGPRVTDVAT
Method in brief: as §1

USP9X = USP9X (UniProt Q93008)
Method in brief: as §1

UniProt O00487 = target: UniProt O00487
Method in brief: as §1

Measured: log2 ratio of Biotin-Ahx-Ub-VS probe labelling

Sequence of USP54 (Q70EL1 whole entry): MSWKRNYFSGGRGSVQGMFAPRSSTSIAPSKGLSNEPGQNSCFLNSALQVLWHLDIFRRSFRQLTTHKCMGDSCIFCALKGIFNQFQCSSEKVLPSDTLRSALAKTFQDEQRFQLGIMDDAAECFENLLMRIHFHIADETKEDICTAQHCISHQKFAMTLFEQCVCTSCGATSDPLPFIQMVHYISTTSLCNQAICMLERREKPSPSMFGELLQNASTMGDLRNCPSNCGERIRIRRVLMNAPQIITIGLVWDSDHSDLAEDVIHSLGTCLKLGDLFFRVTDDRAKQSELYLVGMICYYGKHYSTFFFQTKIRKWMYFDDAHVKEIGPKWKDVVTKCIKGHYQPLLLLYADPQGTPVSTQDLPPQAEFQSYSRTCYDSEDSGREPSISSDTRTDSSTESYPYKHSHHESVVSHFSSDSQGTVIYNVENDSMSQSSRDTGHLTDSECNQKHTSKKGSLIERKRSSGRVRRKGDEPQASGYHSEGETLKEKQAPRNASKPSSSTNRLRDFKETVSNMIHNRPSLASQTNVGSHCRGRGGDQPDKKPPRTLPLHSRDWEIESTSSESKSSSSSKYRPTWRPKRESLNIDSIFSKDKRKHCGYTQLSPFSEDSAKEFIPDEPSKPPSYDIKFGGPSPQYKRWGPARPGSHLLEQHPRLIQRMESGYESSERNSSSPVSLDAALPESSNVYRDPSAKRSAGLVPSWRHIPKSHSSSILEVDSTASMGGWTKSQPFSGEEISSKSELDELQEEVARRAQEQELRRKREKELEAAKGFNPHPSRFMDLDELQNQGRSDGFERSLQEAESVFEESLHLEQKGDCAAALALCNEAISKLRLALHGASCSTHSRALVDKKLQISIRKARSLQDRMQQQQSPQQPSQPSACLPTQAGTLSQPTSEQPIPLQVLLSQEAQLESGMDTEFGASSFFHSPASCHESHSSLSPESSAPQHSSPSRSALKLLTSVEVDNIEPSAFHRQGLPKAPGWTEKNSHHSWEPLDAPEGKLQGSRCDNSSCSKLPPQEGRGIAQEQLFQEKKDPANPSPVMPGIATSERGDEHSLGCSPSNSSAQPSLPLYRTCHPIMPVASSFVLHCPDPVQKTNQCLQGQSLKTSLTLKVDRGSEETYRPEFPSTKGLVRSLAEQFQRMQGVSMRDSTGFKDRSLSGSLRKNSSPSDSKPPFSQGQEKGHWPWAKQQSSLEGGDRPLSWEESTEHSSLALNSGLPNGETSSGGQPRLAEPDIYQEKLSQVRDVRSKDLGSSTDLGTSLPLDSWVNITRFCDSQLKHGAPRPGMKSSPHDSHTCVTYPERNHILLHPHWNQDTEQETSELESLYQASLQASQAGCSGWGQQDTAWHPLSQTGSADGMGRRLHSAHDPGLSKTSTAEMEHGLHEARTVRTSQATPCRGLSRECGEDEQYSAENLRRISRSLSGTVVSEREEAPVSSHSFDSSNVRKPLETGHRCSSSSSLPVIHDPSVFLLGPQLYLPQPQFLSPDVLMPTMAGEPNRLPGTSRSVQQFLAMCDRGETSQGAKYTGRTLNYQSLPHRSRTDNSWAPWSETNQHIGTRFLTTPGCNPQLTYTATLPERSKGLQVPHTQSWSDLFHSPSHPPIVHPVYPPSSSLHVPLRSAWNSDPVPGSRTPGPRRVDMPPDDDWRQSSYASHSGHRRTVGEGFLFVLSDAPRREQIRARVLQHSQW
Sequence of USP46 (P62068 whole entry): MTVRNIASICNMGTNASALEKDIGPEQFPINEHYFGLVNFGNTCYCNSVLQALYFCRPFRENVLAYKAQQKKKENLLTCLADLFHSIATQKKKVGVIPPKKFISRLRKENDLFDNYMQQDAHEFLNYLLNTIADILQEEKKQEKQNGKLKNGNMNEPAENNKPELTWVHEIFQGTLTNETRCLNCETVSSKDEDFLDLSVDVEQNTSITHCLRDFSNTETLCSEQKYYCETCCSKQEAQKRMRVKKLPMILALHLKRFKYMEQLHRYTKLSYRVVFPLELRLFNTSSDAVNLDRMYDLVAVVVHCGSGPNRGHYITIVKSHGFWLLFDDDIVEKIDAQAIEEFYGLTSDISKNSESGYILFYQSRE
Sequence of USP9X (Q93008 whole entry): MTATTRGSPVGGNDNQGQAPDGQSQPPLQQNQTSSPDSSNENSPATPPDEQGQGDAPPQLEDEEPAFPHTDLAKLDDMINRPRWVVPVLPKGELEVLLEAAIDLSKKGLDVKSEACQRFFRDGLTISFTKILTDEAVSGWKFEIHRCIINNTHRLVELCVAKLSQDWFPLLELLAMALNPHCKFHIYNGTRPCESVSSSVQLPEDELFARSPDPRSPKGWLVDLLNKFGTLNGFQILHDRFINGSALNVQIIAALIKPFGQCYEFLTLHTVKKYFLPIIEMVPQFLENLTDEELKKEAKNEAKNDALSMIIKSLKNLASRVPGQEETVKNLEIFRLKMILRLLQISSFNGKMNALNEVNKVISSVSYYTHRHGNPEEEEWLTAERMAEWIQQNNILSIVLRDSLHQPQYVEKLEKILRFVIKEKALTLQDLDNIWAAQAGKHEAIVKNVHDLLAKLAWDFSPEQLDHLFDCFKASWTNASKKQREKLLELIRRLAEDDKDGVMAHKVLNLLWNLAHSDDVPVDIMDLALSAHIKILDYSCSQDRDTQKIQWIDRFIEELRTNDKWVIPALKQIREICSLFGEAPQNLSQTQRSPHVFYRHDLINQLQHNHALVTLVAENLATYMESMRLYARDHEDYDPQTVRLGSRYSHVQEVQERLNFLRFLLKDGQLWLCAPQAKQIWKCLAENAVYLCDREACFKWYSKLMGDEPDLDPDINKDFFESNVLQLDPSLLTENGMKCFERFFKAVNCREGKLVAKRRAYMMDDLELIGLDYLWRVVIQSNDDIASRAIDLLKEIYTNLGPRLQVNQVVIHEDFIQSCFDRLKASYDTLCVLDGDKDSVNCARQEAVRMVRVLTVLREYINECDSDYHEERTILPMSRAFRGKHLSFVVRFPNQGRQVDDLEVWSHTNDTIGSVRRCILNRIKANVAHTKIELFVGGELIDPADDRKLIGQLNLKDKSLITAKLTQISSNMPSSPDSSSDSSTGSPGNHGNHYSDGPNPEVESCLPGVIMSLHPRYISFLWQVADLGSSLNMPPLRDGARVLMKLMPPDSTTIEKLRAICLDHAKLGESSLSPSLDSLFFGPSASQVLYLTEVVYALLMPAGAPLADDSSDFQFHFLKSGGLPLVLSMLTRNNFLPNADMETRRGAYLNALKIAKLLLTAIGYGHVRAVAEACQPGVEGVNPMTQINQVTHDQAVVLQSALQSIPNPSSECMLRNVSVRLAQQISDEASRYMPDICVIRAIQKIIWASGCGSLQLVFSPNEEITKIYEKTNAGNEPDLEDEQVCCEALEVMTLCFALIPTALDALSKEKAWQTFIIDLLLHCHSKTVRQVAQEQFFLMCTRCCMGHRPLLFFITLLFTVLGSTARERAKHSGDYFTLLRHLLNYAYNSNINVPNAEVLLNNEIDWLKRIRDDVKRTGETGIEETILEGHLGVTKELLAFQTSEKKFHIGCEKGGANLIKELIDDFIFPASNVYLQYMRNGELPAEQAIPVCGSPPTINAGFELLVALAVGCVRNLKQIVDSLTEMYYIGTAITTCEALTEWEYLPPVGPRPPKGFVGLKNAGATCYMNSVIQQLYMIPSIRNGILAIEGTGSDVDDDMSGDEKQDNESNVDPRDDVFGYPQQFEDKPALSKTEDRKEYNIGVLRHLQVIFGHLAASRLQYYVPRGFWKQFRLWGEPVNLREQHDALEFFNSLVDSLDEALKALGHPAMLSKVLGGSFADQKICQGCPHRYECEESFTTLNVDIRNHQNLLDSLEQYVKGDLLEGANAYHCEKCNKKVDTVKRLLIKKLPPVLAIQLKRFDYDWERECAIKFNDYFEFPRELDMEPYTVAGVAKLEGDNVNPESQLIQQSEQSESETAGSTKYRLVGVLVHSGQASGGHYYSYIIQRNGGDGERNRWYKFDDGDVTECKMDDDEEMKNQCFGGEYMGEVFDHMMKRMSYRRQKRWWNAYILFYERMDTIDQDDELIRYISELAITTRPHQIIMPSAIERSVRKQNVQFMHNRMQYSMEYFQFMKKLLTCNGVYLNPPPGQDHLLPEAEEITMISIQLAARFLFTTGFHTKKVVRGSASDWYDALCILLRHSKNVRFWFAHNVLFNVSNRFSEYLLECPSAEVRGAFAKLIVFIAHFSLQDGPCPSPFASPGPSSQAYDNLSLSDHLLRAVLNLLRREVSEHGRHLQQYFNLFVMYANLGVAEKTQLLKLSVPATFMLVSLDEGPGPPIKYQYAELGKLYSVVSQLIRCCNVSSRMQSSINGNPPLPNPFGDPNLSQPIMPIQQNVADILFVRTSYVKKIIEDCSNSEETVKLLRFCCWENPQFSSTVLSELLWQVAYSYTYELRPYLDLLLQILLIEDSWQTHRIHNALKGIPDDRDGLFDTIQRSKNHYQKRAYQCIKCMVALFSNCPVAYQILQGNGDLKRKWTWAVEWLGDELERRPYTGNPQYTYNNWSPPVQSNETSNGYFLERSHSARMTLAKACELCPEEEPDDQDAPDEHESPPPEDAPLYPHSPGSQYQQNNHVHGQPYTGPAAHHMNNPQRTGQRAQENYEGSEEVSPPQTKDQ
Sequence of UniProt O00487 (O00487 whole entry): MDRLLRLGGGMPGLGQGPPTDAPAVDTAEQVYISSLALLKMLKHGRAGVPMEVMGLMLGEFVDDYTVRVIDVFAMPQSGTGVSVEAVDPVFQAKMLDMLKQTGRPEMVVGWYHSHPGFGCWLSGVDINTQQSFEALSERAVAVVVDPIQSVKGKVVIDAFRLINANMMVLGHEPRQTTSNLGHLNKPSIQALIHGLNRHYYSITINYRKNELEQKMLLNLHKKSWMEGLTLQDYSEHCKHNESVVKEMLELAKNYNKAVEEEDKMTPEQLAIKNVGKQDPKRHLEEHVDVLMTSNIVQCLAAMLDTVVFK

Cc1ccccc1OCC(=O)N1CCN(C(=O)CCl)CC1
active: USP47 -1.19
inactive: USP42 0.258 | USP46 -0.329 | USP48 -0.356 | USP5 0.0461 | USP54 -0.923 | USP7 -0.701 | USP8 0.0472 | USP9X -0.0136 | UniProt O00487 0.0797
